Assay [1] can be described thus: Nuclear factor erythroid 2-related factor 2/antioxidant responsive element (Nrf2/ARE) small molecule agonists: qHTS cell viability counter screen in human keratinocytes (AID 1919968; active = well fitted curve in the direction sought with a large enough effect in the repeat runs; an effect the other way counts as inactive or inconclusive; note: nearly all actives have a fitted effect of over 55% in size). The essentials: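 Cells of the KeratinoSens line were plated at 1,500 per well and left for 5 h before compound transfer from DMSO stocks. After a 23 h incubation (37 C, 5% CO2), CellTiter-Fluor was added. Signal was taken as fluorescence intensity 1 h later.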
(Quantitative high-throughput screening tests each substance at several concentrations.)

Assay [2] is described as follows: Nuclear factor erythroid 2-related factor 2/antioxidant responsive element (Nrf2/ARE) small molecule agonists: luciferase reporter gene qHTS assay in human keratinocytes (AID 1919969). Note: nearly all actives have a fitted effect of over 35% in size. On the technique in general: Reporter assays use an easily measured gene product as a stand-in for the process of interest.
The target in assay [3] is Gonadotropin-releasing hormone receptor (Homo sapiens) (UniProt P30968). Nature of the assay: Human gonadotropin-releasing hormone receptor (GnRHR) small molecule agonists, calcium flux assay in GnRHR-HEK293 cells (AID 1920063). Note: nearly all actives have a fitted effect of over 35% in size. The essentials: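 Compounds dissolved in DMSO are pin-transferred onto dye-loaded GnRHR-HEK293 cells, which were seeded 18 h before at 37 C/5% CO2. Calcium signal is read as fluorescence intensity at 1 s intervals for 3 min.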
Gonadotropin-releasing hormone receptor (Homo sapiens), sequence (P30968 whole entry, looked up): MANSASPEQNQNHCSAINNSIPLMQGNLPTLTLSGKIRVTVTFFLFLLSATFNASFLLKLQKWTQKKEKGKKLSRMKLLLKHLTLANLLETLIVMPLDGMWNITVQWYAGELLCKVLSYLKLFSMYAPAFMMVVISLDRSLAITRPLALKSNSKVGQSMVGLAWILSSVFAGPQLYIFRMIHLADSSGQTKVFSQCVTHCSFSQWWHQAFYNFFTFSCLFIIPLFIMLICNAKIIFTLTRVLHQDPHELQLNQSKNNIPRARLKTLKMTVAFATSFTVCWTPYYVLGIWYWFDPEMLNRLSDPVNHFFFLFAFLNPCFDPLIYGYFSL
In general terms: Calcium assays in cells follow changes in intracellular calcium, usually with a dye or a luminescent sensor.

Assay [4] has as its target KiSS-1 receptor (Homo sapiens) (UniProt Q969F8). As to the kind of experiment: Human kisspeptin (KISS1R) small molecule agonists, calcium flux assay in KISS1R-HEK293 cells (AID 1920064; active = well fitted curve in the direction sought with a large enough effect in the repeat runs; an effect the other way counts as inactive or inconclusive). The essentials: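 Cell line: HEK293, stable human KISS1R. Dye loading 1 h at 37 C after 18 h culture. Read: kinetic fluorescence, 480/540 nm, 3 min at 1 s intervals.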
The nature of assay [5]: G protein-coupled receptor (GPCR) small molecule agonists, calcium flux assay: HEK293 wild type cell line counter screen (AID 1920065). The essentials: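 Tox21 10K compounds, 15 concentrations each in triplicate, pin-transferred in DMSO onto dye-loaded cells; kinetic read at 480/540 nm for 3 min, 1 s intervals.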
Assay [6] is described as follows: p53 small molecule agonists, cell-based qHTS assay with rat liver microsomes (AID 1963578). The essentials: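 With rat liver microsomes and NADPH present (0.5 mg/mL final each), p53RE-bla cells are treated with compound for 16 h at 37 C. LiveBLAzer detection mixture is then applied for 2 h at room temperature in the dark.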
Assay [7] is described as follows: p53 small molecule agonists, cell-based qHTS assay with human liver microsomes: qHTS cell viability counter screen (AID 1963579). Note: nearly all actives have a fitted effect of over 45% in size. The essentials: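 In this multiplexed counter screen, the reporter plates were subsequently treated with CellTiter-Glo so that cell viability, reflected by luminescence, could be recorded for p53RE-bla cells dosed 16 h with compounds under microsomal activation (HLM and NADPH).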

Assay [8] in a line: p53 small molecule agonists, cell-based qHTS assay with rat liver microsomes: qHTS cell viability counter screen (AID 1963580). Note: nearly all actives have a fitted effect of over 45% in size. The essentials: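 Rat liver microsome (0.5 mg/mL final) and NADPH (0.5 mg/mL final) co-incubation with compounds for 16 h at 37 C on HCT-116 p53RE-bla cells; cytotoxicity taken from intracellular ATP luminescence.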
A short description of assay [9]: p53 small molecule agonists, cell-based qHTS assay (AID 1963582; active = well fitted activation curve with a large enough effect in the signal ratio in the repeat runs, not every such curve was filed as active; the % refers to the signal ratio). A digest of the protocol: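 16 h compound exposure (37 C) of p53 response element–bla cells, preceded by 5 h recovery at 37 C/5% CO2; read-out via LiveBLAzer B/G FRET substrate, 2 h RT, fluorescence intensity.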
Assay [10] has as its target 5-hydroxytryptamine receptor 2A (Homo sapiens) (UniProt P28223). Nature of the assay: 5-hydroxytryptamine receptor 2A (HTR2A) small molecule antagonists, cell-based qHTS assay (AID 1963586). Note: nearly all actives have a fitted effect of over 45% in size. The essentials: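 CHO cells stably expressing human HTR2A were plated for 18 h at 37 C, then loaded with calcium dye for 1 h. Compounds were preincubated 5 min at room temperature before DOI (4 nM solution) was added. Kinetic fluorescence was read for 3 min.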

For assay [11] the target is unchanged. Nature of the assay: 5-hydroxytryptamine receptor 2A (HTR2A) small molecule agonists, cell-based qHTS assay (AID 1963587). Note: nearly all actives have a fitted effect of over 30% in size. The essentials:
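Kinetic calcium-flux fluorescence (2 min, 1 sec intervals) after compound addition in agonist mode. HTR2A-CHO cells were cultured 18 h, then dye-loaded 1 h at 37 C.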

Assay [12] deals with Muscarinic acetylcholine receptor M1 (Homo sapiens) (UniProt P11229). As to the kind of experiment: Cholinergic receptor muscarinic 1 (CHRM1) small molecule antagonists, cell-based qHTS assay (AID 1963588). Note: nearly all actives have a fitted effect of over 40% in size. The essentials:
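Compounds were tested at 15 concentrations in three independent runs. Dye-loaded CHRM1-CHO cells were exposed 5 min at room temperature before stimulation by acetylcholine added at 50nM. Intracellular calcium was read kinetically on FDSS for 3 min.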

Assay [13] has the same target. As to the kind of experiment: Cholinergic receptor muscarinic 1 (CHRM1) small molecule agonists, cell-based qHTS assay (AID 1963589). Note: nearly all actives have a fitted effect of over 35% in size. The essentials:
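Homogeneous fluorescence calcium flux, agonist mode. Human M1-expressing CHO cells; compound dosed at 15 concentrations, three independent runs; signal sampled every 1 sec.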

A short description of assay [14]: cAMP Responsive Elements (CRE) small molecule agonists, cell-based qHTS assay (AID 1963590). Note: potency is the fitted concentration of half-maximal effect. The essentials:
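HEK 293T cells stably bearing CRE-bla were plated at 2,000 cells per well and rested 18 h. Compounds, positive controls or DMSO were added for 3 h at 37 C. LiveBLAzer B/G substrate was then loaded for 2 h at room temperature.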

The target of assay [15] is Beta-2 adrenergic receptor (Homo sapiens) (UniProt P07550). Nature of the assay: Adrenergic beta2 receptor (ADRB2) small molecule antagonists, cell-based qHTS assay (AID 1963592). Note: series mostly up to about 92 µM; nearly all actives have a fitted effect of over 50% in size. A digest of the protocol:
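Assay format: CHO-ADRB2 cells, 18-20hr seeding at 37C/5% CO2, then compound plus 1nM isoproterenol agonist mix for 0.5hr RT. Homogeneous time-resolved fluorescence cAMP detection after 1hr, expressed as 665/615 nm ratio.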

In assay [16] the target is D(2) dopamine receptor (Homo sapiens) (UniProt P14416). Nature of the assay: Dopamine D2 receptor (DRD2) small molecule agonists, cell-based qHTS assay (AID 1963594). Note: nearly all actives have a fitted effect of over 35% in size. A digest of the protocol:
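cAMP accumulation in DRD2-HEK293 cells measured by HTRF after 1 h detection; compounds added 10 min before NKH477 (200nM […]) forskolin-analogue stimulation, 30 min at room temperature, with Ro20-1724 present at 0.1 mM final.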

Assay [17] shares this target. As to the kind of experiment: Dopamine D2 receptor (DRD2) small molecule antagonists, cell-based qHTS assay (AID 1963595; active = well fitted inhibition curve with a large enough effect in the signal ratio in the repeat runs, with a control signal flat; the % refers to the signal ratio; note: potency is the fitted concentration of half-maximal effect). A digest of the protocol:
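Antagonism was scored as restored cAMP in HEK293-DRD2 cells. These cells were stimulated with 200 nM NKH477 and 12 nM quinpirole for 30 min at room temperature, in the presence of 0.1 mM Ro20-1724.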

Assay [18] in a line: p53 small molecule agonists, cell-based qHTS assay: qHTS cell viability counter screen (AID 1963581). Note: nearly all actives have a fitted effect of over 45% in size. The essentials:
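ATP content measured by luminescence in HCT-116 p53RE-bla cells treated 16 h at 37 C, same wells as the reporter screen.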

A short description of assay [19]: cAMP Responsive Elements (CRE) small molecule antagonists, cell-based qHTS assay (AID 1963591; active = well fitted inhibition curve with a large enough effect in the signal ratio in the repeat runs, not every such curve was filed as active; the % refers to the signal ratio). The essentials:
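First, CRE-bla HEK293T cells settled 18 h at 37 C. Next, compound and 0.25 uM final NKH477 were applied for 3 h. Last, LiveBLAzer B/G substrate was loaded for 2 h at room temperature.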

Assay [20] has as its target Beta-2 adrenergic receptor (Homo sapiens) (UniProt P07550). As to the kind of experiment: Adrenergic beta2 receptor (ADRB2) small molecule agonists, cell-based qHTS assay (AID 1963593).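 Note: CHO cells stably overexpressing human ADRB2.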 The essentials: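 CHO cells stably over-expressing ADRB2 were plated overnight at 37C, then dosed with compounds plus a stimulation mix containing 100uM IBMX and 25uM Ro-20-1724 for 0.5hr at room temperature. cAMP was measured by HTRF competition, 1hr.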

Records with an inconclusive call do not appear. Activity calls are given as the source filed them. Unless noted, calls come from the whole dose curve.

KiSS-1 receptor (Homo sapiens), sequence (Q969F8 whole entry, looked up): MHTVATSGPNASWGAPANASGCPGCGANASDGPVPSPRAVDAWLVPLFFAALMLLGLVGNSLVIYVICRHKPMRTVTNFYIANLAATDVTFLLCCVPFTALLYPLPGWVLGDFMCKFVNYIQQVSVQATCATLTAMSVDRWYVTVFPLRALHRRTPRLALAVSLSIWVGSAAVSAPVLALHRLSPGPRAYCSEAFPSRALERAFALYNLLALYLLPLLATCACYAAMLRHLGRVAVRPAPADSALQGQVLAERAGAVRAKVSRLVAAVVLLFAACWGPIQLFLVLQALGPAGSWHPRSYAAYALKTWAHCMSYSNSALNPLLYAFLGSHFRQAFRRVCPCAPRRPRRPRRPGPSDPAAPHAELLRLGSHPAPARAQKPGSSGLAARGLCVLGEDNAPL
5-hydroxytryptamine receptor 2A (Homo sapiens), sequence (P28223 whole entry, looked up): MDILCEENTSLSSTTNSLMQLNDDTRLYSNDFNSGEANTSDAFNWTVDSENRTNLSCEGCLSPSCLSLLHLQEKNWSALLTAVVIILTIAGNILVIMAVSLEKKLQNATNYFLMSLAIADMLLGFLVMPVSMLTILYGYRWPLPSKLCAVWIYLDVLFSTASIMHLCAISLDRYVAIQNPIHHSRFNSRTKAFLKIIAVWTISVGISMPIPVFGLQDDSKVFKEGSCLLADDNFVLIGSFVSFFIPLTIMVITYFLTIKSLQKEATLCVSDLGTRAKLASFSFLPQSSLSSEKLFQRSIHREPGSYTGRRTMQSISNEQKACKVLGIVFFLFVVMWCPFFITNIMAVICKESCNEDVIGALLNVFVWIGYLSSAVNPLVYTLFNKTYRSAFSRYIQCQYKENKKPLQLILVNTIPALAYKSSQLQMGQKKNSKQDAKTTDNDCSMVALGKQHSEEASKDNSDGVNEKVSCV
Beta-2 adrenergic receptor (Homo sapiens), sequence (P07550 whole entry, looked up): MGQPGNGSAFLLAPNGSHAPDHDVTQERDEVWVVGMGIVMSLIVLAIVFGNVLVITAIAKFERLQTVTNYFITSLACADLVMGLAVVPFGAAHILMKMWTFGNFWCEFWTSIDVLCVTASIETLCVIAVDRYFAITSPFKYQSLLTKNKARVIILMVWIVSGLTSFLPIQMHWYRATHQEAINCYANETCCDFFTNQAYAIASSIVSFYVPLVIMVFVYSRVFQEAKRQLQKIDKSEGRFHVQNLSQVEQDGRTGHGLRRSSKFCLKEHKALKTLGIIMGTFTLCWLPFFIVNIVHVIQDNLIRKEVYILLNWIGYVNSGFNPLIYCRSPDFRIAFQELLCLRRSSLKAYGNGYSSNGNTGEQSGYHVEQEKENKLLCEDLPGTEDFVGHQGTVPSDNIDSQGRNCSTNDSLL
D(2) dopamine receptor (Homo sapiens), sequence (P14416 whole entry, looked up): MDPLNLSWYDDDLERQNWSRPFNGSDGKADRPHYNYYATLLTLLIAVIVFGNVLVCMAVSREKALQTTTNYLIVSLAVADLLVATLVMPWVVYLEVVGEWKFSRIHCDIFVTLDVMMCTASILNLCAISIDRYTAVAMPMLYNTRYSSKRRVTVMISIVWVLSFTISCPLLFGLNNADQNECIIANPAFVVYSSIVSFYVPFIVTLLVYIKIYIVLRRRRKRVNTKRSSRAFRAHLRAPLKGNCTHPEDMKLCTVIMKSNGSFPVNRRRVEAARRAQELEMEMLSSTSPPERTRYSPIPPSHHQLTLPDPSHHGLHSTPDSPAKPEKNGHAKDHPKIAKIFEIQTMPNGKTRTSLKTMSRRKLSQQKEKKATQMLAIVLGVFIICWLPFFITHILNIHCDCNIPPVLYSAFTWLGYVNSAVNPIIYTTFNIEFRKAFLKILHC
Muscarinic acetylcholine receptor M1 (Homo sapiens), sequence (P11229 whole entry, looked up): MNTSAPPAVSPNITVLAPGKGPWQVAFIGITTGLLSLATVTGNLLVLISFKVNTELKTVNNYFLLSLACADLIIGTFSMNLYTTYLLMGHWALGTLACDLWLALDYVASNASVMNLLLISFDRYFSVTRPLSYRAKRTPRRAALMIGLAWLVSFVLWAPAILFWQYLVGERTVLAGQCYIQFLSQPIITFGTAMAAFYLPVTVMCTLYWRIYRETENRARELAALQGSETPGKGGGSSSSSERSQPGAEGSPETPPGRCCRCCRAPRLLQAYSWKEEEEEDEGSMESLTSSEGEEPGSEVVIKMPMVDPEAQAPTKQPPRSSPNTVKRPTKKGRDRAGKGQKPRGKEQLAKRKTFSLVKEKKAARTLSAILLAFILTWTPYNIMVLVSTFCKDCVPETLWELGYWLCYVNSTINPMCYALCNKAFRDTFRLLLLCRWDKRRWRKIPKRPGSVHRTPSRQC

As for `CC(=O)OCCC1CCCCC1`, the Potency result in assay [1], in [2], in assay [3], in [4], in assay [5] and in [6] was “inactive” throughout. Also, the Potency entry in assay [7], in assay [8], in assay [9], in [10], in [11] and in assay [12] was “inactive” in each case. In addition, the Potency result in assay [13], in assay [14], in [15], in [16] and in [17] was “inactive” throughout.

Consider `Nc1ncnc2c1ncn2[C@@H]1O[C@H](COP(=O)(O)O)[C@@H](O)[C@H]1O`, for which the Potency result in assay [1], in [2], in assay [3], in assay [4], in assay [5] and in [6] was “inactive” throughout. Moreover, the Potency result in assay [7], in [8], in assay [18], in assay [10], in [11] and in assay [12] was “inactive” each time. Also, the Potency entry in assay [13], in [19], in assay [15] and in [20] was “inactive” each time. In addition, the Potency in assay [14] is 11.9 µM (active); in [17], 0.944 µM (active).

Take `NC(=O)Nc1ccc(Cl)cc1`: the Potency entry in assay [1], in assay [2], in assay [3], in assay [4], in assay [5] and in [6] was “inactive” throughout. In addition, the Potency entry in [7], in assay [8], in [9], in [10], in assay [11] and in assay [13] was “inactive” throughout. The Potency entry in assay [19], in assay [15], in assay [20], in [16] and in [17] was “inactive” each time.

On to `Cc1c(C)c2c(c(C)c1O)CCC(C)(COc1ccc(CC3SC(=O)NC3=O)cc1)O2` (centres undefined), for which the Potency entry in assay [1], in [2], in [3], in [4], in [5] and in assay [6] was “inactive” each time. Besides, the Potency result in [7], in assay [8], in assay [18], in [15], in [20] and in assay [17] was “inactive” throughout.

On to `COC(CC(C)CCCC(C)(C)O)OC` (centres undefined), for which the Potency result in [1], in assay [2], in assay [3], in assay [4], in [5] and in assay [6] was “inactive” each time. Moreover, the Potency result in assay [7], in assay [8], in assay [18], in assay [10], in assay [11] and in [12] was “inactive” throughout. Also, the Potency result in assay [13], in assay [14], in [19], in assay [15], in [16] and in [17] was “inactive” throughout.

With `CC(C)(C)C1CCCCC1O` (centres undefined), the Potency entry in assay [1], in assay [2], in [3], in assay [4], in assay [5] and in assay [6] was “inactive” in each case. In addition, the Potency entry in assay [7], in [8], in assay [9], in assay [11], in assay [12] and in assay [13] was “inactive” throughout. The Potency result in assay [14], in assay [19], in assay [15], in assay [16] and in assay [17] was “inactive” each time.

In the case of `Nc1cc(S(=O)(=O)O)ccc1S(=O)(=O)O`, the Potency result in assay [1], in assay [2], in [3], in assay [4], in assay [5] and in assay [6] was “inactive” throughout. Further, the Potency result in assay [7], in assay [8], in assay [18], in [9], in [10] and in [11] was “inactive” in each case. The Potency entry in assay [12], in assay [13], in assay [14], in assay [19], in assay [15] and in assay [16] was “inactive” throughout. In addition, the Potency result in [17] is “inactive”.

`CN(CC1(C)CCCO1)S(=O)(=O)c1ccc(Cl)c(S(N)(=O)=O)c1` (centres undefined): the Potency result in [1], in assay [2], in [3], in [4], in assay [5] and in assay [6] was “inactive” each time. The Potency result in assay [7], in [8], in assay [18], in assay [9], in assay [10] and in assay [13] was “inactive” in each case. Besides, the Potency entry in assay [14], in [19], in [15] and in [16] was “inactive” each time.

The values above are taken from PubChem BioAssay (Tox21).
